# Laboratory results: ChEMBL document CHEMBL1157539, “Thousands of chemical starting points for antimalarial lead identification” (Nature, 2010)
# Key:
# Format in all cases: functional
# Plasmodium falciparum [1] = assay: GSK_TCMDC: Inhibition of Plasmodium falciparum 3D7 in whole red blood cells, using parasite LDH activity as an index of growth. Test compounds present at 2uM
# Plasmodium falciparum [2] = assay: GSK_TCMDC: Inhibition of Plasmodium falciparum Dd2 in whole red blood cells, using parasite LDH activity as an index of growth. Test compounds present at 2uM
# HepG2 = assay: GSK_TCMDC: Percent inhibition of human HepG2 cell line. Test compounds present at 10uM.
Compound,Inhibition (Plasmodium falciparum [1]) [%],Inhibition (Plasmodium falciparum [2]) [%],Inhibition (HepG2) [%]
COc1ccccc1-c1ccc(C(=O)NCC2CCCN(Cc3cccc(C(F)(F)F)c3)C2)s1.O=C(O)C(F)(F)F (centres undefined),81,37,18
Cc1[nH]c(C)c(-c2ccc(Oc3ccc(F)cc3)cc2)c(=O)c1Cl,99,98,14
COc1cc(C(=O)NCCCN2CCN(c3cc(Cl)ccc3OC)CC2)ccc1-c1nc2cc(Cl)c(Cl)cc2[nH]1,100,99,12
CC(C)NCc1ccc(-c2ccc(NC(=O)c3ccc(Cl)cc3)cc2)cc1.O=C(O)C(F)(F)F,90,8,60
COc1ccc2nccc([C@@H](O)CN3CCC(NCc4cc5ccccc5nc4O)CC3)c2c1.Cl,97,0,0
Cn1cnc(CCNC(=O)c2cccc(-c3csc(-c4nc5ccccc5[nH]4)c3)c2)c1,100,26,33
Cn1cnc(CCNC(=O)c2cccc(-c3ccc(-c4nc5cc(F)ccc5[nH]4)cc3)c2)c1,88,5,26
Cc1cccc(CCNC(=O)c2cc(Br)cc(N3CCN(c4ccncc4)CC3)c2)c1.O=C(O)C(F)(F)F,96,53,48
Cn1c(=O)c2cc(C(=O)NCCCN3CCCCCC3)sc2c2ccccc21,99,99,32
Cc1noc(C)c1-c1cccc(CNCc2cccc(-c3ccc(-c4nc5ccccc5[nH]4)s3)c2)c1.O=C(O)C(F)(F)F,100,29,24
CCOc1ccccc1CNc1nccc(NCCc2cn(C)c3ccccc23)n1,98,62,27
OCCc1ccc(Nc2nccc(-c3nnc4ccccn34)n2)cc1,93,46,63
Clc1ccc(-c2ccc(CNCCCN3CCCC3)cc2)cc1,91,21,47
Cc1c(Cl)cccc1S(=O)(=O)Nc1cccc(CCN2CCC(N3CCCCC3)CC2)c1,100,82,38
CC(C)N1CCC(N(Cc2ccc(-c3ccc(C(F)(F)F)cc3)cc2)C(=O)Cn2c(CCc3cccc(F)c3F)cc(=O)c3c2CCC3)CC1.O=C(O)C(O)C(O)C(=O)O,100,62,30
COc1cc(F)c2nccc([C@@H](O)CN3CCC(NCc4nc5cccc(F)c5[nH]4)CC3)c2c1.O=C(O)C(=O)O,99,5,11
Cl.N=C(N)c1ccc(NN=Cc2ccc(Oc3ccc(C(=N)N)cc3)cc2)cc1,99,100,18
O=C(CC1CCCC1)N(Cc1ccc(-c2ccc(CNC3Cc4ccccc4C3)cc2)cc1)CC1CCCCN1.O=C(O)C(F)(F)F (centres undefined),88,86,41
CC(C)CCN1CCC(Oc2ccc(NC(=O)c3cccs3)cc2Cl)C1.O=C(O)C(F)(F)F (centres undefined),94,93,17
CC(C)NCc1ccc(-c2ccc(NC(=O)c3cccc(Cl)c3)cc2)cc1.O=C(O)C(F)(F)F,100,14,36
COc1cc(-c2nc(-c3ccc([N+](=O)[O-])cc3)c(-c3ccccc3)[nH]2)cc(OC)c1O,98,56,7
CCS(=O)(=O)c1ccc(-c2cnc3[nH]cc(-c4ccc(N)cc4)c3c2)cc1,92,99,24
O=C(NC1CCN(Cc2ccccc2)CC1)c1ccc(-c2nc3cc(Cl)c(F)cc3[nH]2)cc1,100,100,13
CC(CCc1ccccc1)NCC(O)c1ccc2c(c1)S(=O)(=O)c1ccccc1N2 (centres undefined),95,4,17
CCC[C@@H]([C@@H](CC(C)C)C(=O)N[C@@H](CCCNc1nccc(C(F)(F)F)n1)C(=O)Nc1nccs1)N(O)C=O,99,98,0
COc1ccc(CCN2CCC(NCc3cccc(N(C)C)c3)CC2)cc1,98,7,18
CN(C)Cc1cccc(-c2ccc(Nc3nccc(NCC(O)c4ccccc4)n3)cc2)c1 (centres undefined),100,77,75
Nc1nc(N)c2c(ccc3c2ccn3CC2CC2)n1,96,3,46
